Assay results reported in ChEMBL document CHEMBL3988442, “University of Dundee, Small-Polar-MMV Screening Library” (2021).
About 960 (1.5%) of roughly 66,000 compounds showed an effect of 50% or more. Many of the other results were omitted from the sample, so strong results are more common in it than they were.

Test system: Trypanosoma brucei
Test: Trypanosoma brucei 72 hour study
Format: functional, organism-based
Set-up: scale not given: in the data most compounds retested in dose-response had high values

SMILES	Percent Effect (30.3 µM, […]) [%]	Percent Effect (30 µM, 30.03 µM) [%]
Cc1nc[nH]c1CN1CCN(C(=O)CN2CCCC2)[C@H]2CS(=O)(=O)C[C@H]21	–	8.106
Cn1cc(CN2CCOC3(CCCN(c4cccc(F)c4)C3)C2)cn1.O=C(O)C(F)(F)F.O=C(O)C(F)(F)F (configuration not stated)	-12.05	–
Cc1noc(C)c1CN1CC[C@@H](OCC2CC2)[C@@H](Cc2ccccc2)C1.O=C(O)C(F)(F)F	–	12.8
COc1ccc(OC)c([C@@H]2N[C@H](c3nccs3)Cc3ccsc32)c1	15.15	–
CC1(C)CN(C(CNC2=NCCN2)c2ccc(Cl)cc2)CCO1.I (configuration not stated)	–	11.29
CCN(CC1CCOC1)C(=O)c1ccc(N2CCOCC2)c(F)c1 (configuration not stated)	-9.543	–
Cn1ncc2c(N3CC(N4CCCCC4)C3)nc(C3CCCC3)nc21	–	-31.56
NC1(C(=O)NCC2CCCN(Cc3ccccc3F)C2)CCCC1 (configuration not stated)	–	-11
CC(C)CNC(=O)[C@H]1CCS(=O)(=O)[C@@H]2CN(Cc3ccc(Cl)cc3)C[C@H]12.O=C(O)C(F)(F)F	–	63.22
COc1cc2c(cc1CNC(Cc1cccs1)c1nccs1)OCO2.Cl (configuration not stated)	-17.08	–
CCCN1CCC(NC(=O)c2csc(C)c2C)CC1	-65.99	–
CS(=O)(=O)N1CCC2(CC1)CN(CC1CCOC1)c1ccccc12.O=C(O)C(F)(F)F (configuration not stated)	18.78	–
c1ncn(CC2CCCN(Cc3noc(C4CC4)n3)C2)n1 (configuration not stated)	-10.36	–
CCc1ccc(CN2C[C@@H]3COC[C@H](NS(C)(=O)=O)[C@@H]3C2)o1.O=C(O)C(F)(F)F	-9.462	–
CCCc1noc(CS(=O)(=O)c2cccc(OC)c2)n1	58.74	–
CO[C@H]1C[C@@H]2CN(C(=O)Cc3ccc(C)s3)C[C@@H]2C1	15.04	–
CC(=O)N1CCC(CCc2ccnc(NC(=O)c3ccccn3)c2)CC1	56.75	–
CN(C)CCn1c2c(ccc1=O)CC(NC(=O)NC1CCCC1)CC2.O=C(O)C(F)(F)F (configuration not stated)	-38.22	–
CN1CCC(CCc2ccnc(NC(=O)c3ccccn3)c2)CC1	24.76	–

SMILES	Percent Effect (30.3 µM, […]) [%]	Percent Effect (30 µM, 30.03 µM) [%]
CNc1cc(C)nc(N2C[C@H](NC(=O)C3CCOCC3)[C@@H](C3CC3)C2)n1	–	-23.63
CN1CCN(Cc2ccncc2)C(=O)C12CCN(Cc1ccsc1)CC2.O=C(O)C(F)(F)F.O=C(O)C(F)(F)F.O=C(O)C(F)(F)F	-53.7	–
Cc1ccc(-c2ccc(C3CNCCO3)nc2)cc1.Cl (configuration not stated)	88.62	–
CCC(=O)Nc1ccc2c(ccn2CCOC)c1	–	30.95
CC(NC(=O)c1ccc(=O)n(C)c1)c1ccccc1-n1cccn1 (configuration not stated)	–	-14.43
CC(C)(C)c1cnc(CN2CCC(CN3CCOCC3)CC2)o1	1.879	–
Cc1nn(C(C)C)c(C)c1S(=O)(=O)Nc1cccc(F)c1	–	-2.912
Cn1cc(CN2CCC(F)(F)C3(CCN(c4ncc(F)cn4)C3)C2)cn1.O=C(O)C(F)(F)F (configuration not stated)	-7.399	–
Cc1cc(-c2cnc(NCc3ccccn3)nc2C(C)C)on1	94.64	–
O=C(O)C(F)(F)F.O=C(O)C(F)(F)F.O=C(O)C(F)(F)F.O=C(O)c1c(-c2cncnc2)ncc2c1CCN(Cc1cccnc1)C2	-22.43	–
CNC(=O)Nc1cc(-c2ccccc2C)nn1CCO	–	-25.05
O=C(Nc1cccc(CN2CCOC2=O)c1)N1CCSCC1	–	53.61
Cc1ccsc1CN(Cc1cccnc1)C1CC(C)(C)NC(C)(C)C1.O=C(O)CC(O)(CC(=O)O)C(=O)O	61.32	–
CC1N(c2cnn(C)c2)C(=O)COC12CCN(c1ccccn1)CC2.O=C(O)C(F)(F)F (configuration not stated)	-14.53	–
c1ccc(-c2nc3c(c(NCc4n[nH]c5c4CCC5)n2)CCNC3)cc1	–	50.77
CC(C)(C)Nc1nc(-c2cccnc2)c(-c2ccnc(NCCO)n2)s1	94.16	–
CCc1noc(CS(=O)(=O)c2cccc(OC)c2)n1	-11.01	–
COc1ccc(CN2CCC3(CC2)CCN(CC(C)C)C3=O)cc1.O=C(O)C(F)(F)F	0.8917	–
N#Cc1cccc(CN2CC[C@@H]3[C@@H]2CC(=O)N3Cc2cccnc2)c1.O=C(O)C(F)(F)F.O=C(O)C(F)(F)F	–	-2.932

SMILES	Percent Effect (30.3 µM, […]) [%]	Percent Effect (30 µM, 30.03 µM) [%]
CCC1CN(C(=O)c2csc3nc(-c4ccc(Cl)cc4)cn23)CCN1 (configuration not stated)	–	66.56
CC(C)CN(Cc1nc2c(cnn2C)c(=O)[nH]1)CC(C)C	3.745	–
CC(C)c1nccn1CCCNC(=O)c1ccc(-c2cn[nH]c2)nc1	–	3.874
COc1ccc(C2Nc3cc(Cl)ccc3C3=NCCN32)cc1O (configuration not stated)	12.75	–
Cc1cccc(-c2cc(-c3c(C)nn(CCO)c3C)c(C#N)c(N)n2)c1	57.96	–
Cc1ccc(N2CCC(c3cc(Cc4ccccc4)n[nH]3)CC2)nn1	-45.15	–
CCCC(=O)N(CCCN1CCOCC1)c1nc2c(C)c(C)ccc2s1.Cl	27.33	–
Cc1nn(C)c2nc(-c3ccccn3)nc(NCCC3CCCN3C)c12 (configuration not stated)	–	-75.32
Cc1cnc2n(c1=O)CC(C(=O)Nc1ccon1)CS2 (configuration not stated)	–	-0.7773
Cc1ccccc1-c1cc(NC(=O)NC2CC2)n(CCO)n1	80.61	–
CC(C)CCN1C2(CCN(Cc3nccs3)C2)c2ccccc2S1(=O)=O.O=C(O)C(F)(F)F (configuration not stated)	91.13	–
CCC(C)NC(=O)c1nnn(-c2cccc3c2CCN(C)C3)c1C (configuration not stated)	–	31.65
COc1ccccc1NC(=O)NCCCn1nc2ccccn2c1=O	-15.65	–
CCc1cc(CNC(=O)c2cc(NC(=O)C(C)C)ccc2Cl)[nH]n1	61.59	–
Cc1ccc(CN2CCC3(CC2)CC(c2cccnc2)C(=O)N3C)o1.O=C(O)C(F)(F)F.O=C(O)C(F)(F)F (configuration not stated)	-49.66	–
CCS(=O)(=O)c1ccccc1N1CCC(NC2CCCC2)CC1	22.61	–
CCC(=O)N1CCC2(CC1)CC(CC(=O)N(C)C)c1ccc(F)cc12 (configuration not stated)	-4.762	–
O=C(O)C(F)(F)F.O=C(O)C(F)(F)F.O=C(c1ccsc1)N1C[C@@H]2OCCN(CCN3CCCC3)[C@@H]2C1	-142.2	–
O=C1CN(C(=O)[C@H]2CC[C@]3(CC2)CNC(=O)c2ccccc2O3)CCN1	-6.646	–
